Data from PubChem BioAssay AID1159580 (chemical genetic matrix, 2015).
Values joined by “and” are separate entries in the source; they are usually repeats but may differ in a detail not shown here. Equal values may be shown once. Among all 5,500 compounds or so, about 2,000 (36%) were called active. Another 18% or so got no clear call; they are omitted. No stated cut-off is given here; in the data, active means normalized growth mostly below about 0.91 (no sharp cut-off); inconclusive means no clear call, values can overlap the other calls; inactive means mostly above about 0.92. Some of the results follow.

Assay: chemical genetic growth profiling, strain panel (AID 1159580);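 further: tested at 20 µM; growth read once vehicle control cultures reached saturation at 30 °C; 1 = growth at the plate median or of vehicle wells; lower values mean less growth of the strain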
Conditions: growth OD
[1] = S. cerevisiae deletion strains, locus YBR021W, strain FUR4, active compounds read low
[2] = S. cerevisiae deletion strains, locus YBR229C, strain ROT2, active compounds read low
[3] = S. cerevisiae deletion strains, locus YCL029C, strain bik1, active compounds read low
[4] = S. cerevisiae deletion strains, locus YDL035C, strain GPR1, active compounds read low
[5] = S. cerevisiae deletion strains, locus YDL074C, strain BRE1, active compounds read low
[6] = S. cerevisiae deletion strains, locus YDL101C, strain DUN1, active compounds read low
[7] = S. cerevisiae deletion strains, locus YDL185W, strain tfp1, active compounds read low
[8] = S. cerevisiae deletion strains, locus YDL192W, strain arf1, active compounds read low
[9] = S. cerevisiae deletion strains, locus YDR101C, strain arx1, active compounds read low
[10] = S. cerevisiae deletion strains, locus YDR162C, strain NBP2, active compounds read low
[11] = S. cerevisiae deletion strains, locus YDR318W, strain mcm21, active compounds read low
[12] = S. cerevisiae deletion strains, locus YDR388W, active compounds read low
[13] = S. cerevisiae deletion strains, locus YDR502C, strain sam2, active compounds read low
[14] = S. cerevisiae deletion strains, locus YEL061C, strain CIN8, active compounds read low
[15] = S. cerevisiae deletion strains, locus YER110C, active compounds read low
[16] = S. cerevisiae deletion strains, locus YER155C, strain BEM2, active compounds read low
[17] = S. cerevisiae deletion strains, locus YER167W, strain BCK2, active compounds read low
[18] = S. cerevisiae deletion strains, locus YGL078C, strain dbp3, active compounds read low
[19] = S. cerevisiae deletion strains, locus YGL086W, strain mad1, active compounds read low
[20] = S. cerevisiae deletion strains, locus YGL248W, strain PDE1, active compounds read low
[21] = S. cerevisiae deletion strains, locus YGR135W, strain pre9, active compounds read low
[22] = S. cerevisiae deletion strains, locus YGR252W, strain gcn5, active compounds read low
[23] = S. cerevisiae deletion strains, locus YHR079C, strain IRE1 (second series), active compounds read low
[24] = S. cerevisiae deletion strains, locus YHR094C, strain hxt1, active compounds read low
[25] = S. cerevisiae deletion strains, locus YHR129C, strain ARP1, active compounds read low
[26] = S. cerevisiae deletion strains, locus YHR200W, strain rpn10, active compounds read low
[27] = S. cerevisiae deletion strains, locus YIL066C, strain RNR3, active compounds read low
[28] = S. cerevisiae deletion strains, locus YIL073C, strain SPO22, active compounds read low
[29] = S. cerevisiae deletion strains, locus YIL125W, strain kgd1, active compounds read low
[30] = S. cerevisiae deletion strains, locus YIR030C, strain dcg1, active compounds read low
[31] = S. cerevisiae deletion strains, locus YJL095W, strain BCK1, active compounds read low
[32] = S. cerevisiae deletion strains, locus YJL134W, strain LCB3, active compounds read low
[33] = S. cerevisiae deletion strains, locus YJL168C, strain set2, active compounds read low
[34] = S. cerevisiae deletion strains, locus YJL187C, strain SWE1 (second series), active compounds read low
[35] = S. cerevisiae deletion strains, locus YKL009W, strain mrt4, active compounds read low
[36] = S. cerevisiae deletion strains, locus YKL068W, active compounds read low
[37] = S. cerevisiae deletion strains, locus YKL085W, strain MDH1 (second series), active compounds read low
[38] = S. cerevisiae deletion strains, locus YKL085W, strain MDH1, active compounds read low
[39] = S. cerevisiae deletion strains, locus YKR001C, strain vps1, active compounds read low
[40] = S. cerevisiae deletion strains, locus YLR039C, strain RIC1, active compounds read low
[41] = S. cerevisiae deletion strains, locus YLR058C, strain SHM2, active compounds read low
[42] = S. cerevisiae deletion strains, locus YLR102C, strain apc9, active compounds read low
[43] = S. cerevisiae deletion strains, locus YLR268W, strain sec22, active compounds read low
[44] = S. cerevisiae deletion strains, locus YLR371W, strain rom2, active compounds read low
[45] = S. cerevisiae deletion strains, locus YLR418C, strain cdc73, active compounds read low
[46] = S. cerevisiae deletion strains, locus YML016C, strain PPZ1, active compounds read low
[47] = S. cerevisiae deletion strains, locus YML032C, strain rad52, active compounds read low
[48] = S. cerevisiae deletion strains, locus YML124C, strain tub3, active compounds read low
[49] = S. cerevisiae deletion strains, locus YMR078C, strain ctf18, active compounds read low
[50] = S. cerevisiae deletion strains, locus YMR223W, strain ubp8, active compounds read low
[51] = S. cerevisiae deletion strains, locus YMR307W, strain GAS1, active compounds read low
[52] = S. cerevisiae deletion strains, locus YNL067W, strain RPL9B, active compounds read low
[53] = S. cerevisiae deletion strains, locus YNL233W, strain BNI4, active compounds read low
[54] = S. cerevisiae deletion strains, locus YNL250W, strain rad50, active compounds read low
[55] = S. cerevisiae deletion strains, locus YNL271C, strain bni1, active compounds read low
[56] = S. cerevisiae deletion strains, locus YNL298W, strain CLA4, active compounds read low
[57] = S. cerevisiae deletion strains, locus YNL307C, strain MCK1, active compounds read low
[58] = S. cerevisiae deletion strains, locus YNR052C, strain pop2, active compounds read low
[59] = S. cerevisiae deletion strains, locus YOL012C, strain htz1
[60] = S. cerevisiae deletion strains, locus YOL147C, strain pex11, active compounds read low
[61] = S. cerevisiae deletion strains, locus YOR061W, strain CKA2, active compounds read low
[62] = S. cerevisiae deletion strains, locus YOR069W, strain VPS5, active compounds read low
[63] = S. cerevisiae deletion strains, locus YOR136W, strain idh2, active compounds read low
[64] = S. cerevisiae deletion strains, locus YOR144C, strain elg1, active compounds read low
[65] = S. cerevisiae deletion strains, locus YOR184W, strain ser1, active compounds read low
[66] = S. cerevisiae deletion strains, locus YOR316C, strain cot1, active compounds read low
[67] = S. cerevisiae deletion strains, locus YPR119W, strain clb2, active compounds read low
[68] = S. cerevisiae deletion strains, locus YPR141C, strain kar3, active compounds read low
[69] = S. cerevisiae deletion strains, locus YPR163C, strain tif3, active compounds read low
[70] = S. cerevisiae deletion strains, locus YPR167C, strain met16, active compounds read low
[71] = S. cerevisiae deletion strains, strain wtn01, active compounds read low

Measured: normalized growth

COc1cc(C(=O)O)c2c(c1C)OC(=O)c1c(C)cc(O)c(C=O)c1O2
inactive: [1] 0.989 | [2] 0.997 | [3] 1 | [4] 0.977 | [5] 0.943 | [6] 1 | S. cerevisiae deletion strains, locus YDL134C, strain PPH21, active compounds read low 0.986 | [7] 0.93 | [8] 0.991 | [9] 1.01 | S. cerevisiae deletion strains, locus YDR150W, strain NUM1, active compounds read low 0.997 | [10] 0.969 | [11] 1.01 | [12] 0.986 | [13] 1 | [14] 0.993 | [15] 0.969 | [16] 1.02 | [17] 1.01 | [18] 0.954 | [19] 0.986 | [20] 1.01 | [21] 0.988 | [22] 1.05 | [23] 0.988 | [24] 0.989 | [25] 1 | [26] 0.994 | [27] 0.998 | [28] 0.948 | [30] 0.983 | [31] 0.998 | [32] 0.996 | [33] 0.972 | [34] 0.969 | [35] 0.974 | [39] 0.971 | [40] 0.929 | [41] 1.01 | [42] 0.984 | [43] 0.956 | [44] 0.955 | [45] 0.939 | [46] 0.986 | [47] 0.996 | [48] 0.998 | [49] 0.975 | [50] 0.984 | S. cerevisiae deletion strains, locus YMR263W, strain SAP30, active compounds read low 0.991 | [51] 0.923 | [52] 0.997 | S. cerevisiae deletion strains, locus YNL128W, strain TEP1, active compounds read low 0.955 | [53] 1.01 | [54] 0.919 | [57] 0.989 | [58] 0.978 | [59] 0.7 | [60] 1.01 | [61] 0.999 | [62] 0.995 | [63] 1.02 | [64] 0.985 | [65] 0.975 | [66] 0.977 | S. cerevisiae deletion strains, locus YPL055C, strain LGE1, active compounds read low 0.973 | [67] 0.977 | [68] 0.942 | [69] 0.985 | [70] 1.01 | [71] 0.987
active: [29] 0.927 | [36] 0.928 | [37] 0.911 | [38] 0.911 | [55] 0.917 | [56] 0.898

Cc1cc(O)c(C=O)c2c1C(=O)Oc1c(C)c(O)c3c(c1O2)C(O)OC3=O (stereo unspecified)
inactive: [1] 1.03 | [2] 1 | [3] 0.981 | [4] 0.944 | [5] 0.956 | [6] 0.955 | [7] 0.954 | [8] 0.992 | [9] 0.994 | [10] 0.948 | [11] 0.98 | [12] 0.98 | [13] 0.974 | [14] 0.975 | [15] 0.971 | [16] 1.02 | [17] 0.993 | [18] 0.989 | [19] 0.966 | [20] 1 | S. cerevisiae deletion strains, locus YGR078C, strain PAC10, active compounds read low 0.988 | [21] 0.951 | S. cerevisiae deletion strains, locus YGR229C, strain SMI1, active compounds read low 1.03 | [22] 1.02 | S. cerevisiae deletion strains, locus YHR030C, strain SLT2, active compounds read low 0.984 and 0.994 | [23] 0.97 | S. cerevisiae deletion strains, locus YHR079C, strain IRE1, active compounds read low 0.983 | [24] 0.971 | [25] 0.963 | [26] 0.983 | [27] 0.962 | [28] 0.831 | [29] 0.974 | [30] 0.995 | [31] 1.02 and 0.991 | [32] 0.986 | [33] 0.969 | [34] 0.88 | S. cerevisiae deletion strains, locus YJR043C, strain POL32, active compounds read low 0.973 | S. cerevisiae deletion strains, locus YJR066W, strain TOR1, active compounds read low 0.965 | [35] 0.933 | [36] 0.98 | [37] 0.974 | [38] 0.974 | [39] 1.01 | [40] 0.996 | [41] 0.937 | [42] 0.986 | S. cerevisiae deletion strains, locus YLR113W, strain HOG1, active compounds read low 0.984 | [43] 0.965 | S. cerevisiae deletion strains, locus YLR330W, strain CHS5, active compounds read low 0.99 | [44] 0.948 | [45] 0.999 | [46] 0.957 | [47] 0.995 | [48] 0.975 | [49] 0.959 | [50] 0.966 | [51] 1.14 | [52] 0.981 | S. cerevisiae deletion strains, locus YNL153C, strain GIM3, active compounds read low 0.959 | S. cerevisiae deletion strains, locus YNL183C, strain NPR1, active compounds read low 0.944 | [53] 1.03 | [54] 0.963 | [55] 0.946 | [56] 0.986 | [57] 0.978 | [58] 0.955 | [59] 0.674 | [60] 0.97 | [61] 0.963 | [62] 0.982 | [63] 0.985 | [64] 0.974 | [65] 1.01 | S. cerevisiae deletion strains, locus YOR231W, strain MKK1, active compounds read low 0.982 | [66] 0.984 | S. cerevisiae deletion strains, locus YPL241C, strain CIN2, active compounds read low 0.994 | S. cerevisiae deletion strains, locus YPL256C, strain CLN2, active compounds read low 0.928 | [67] 0.979 | [68] 0.969 | [69] 0.993 | [70] 0.983 | [71] 0.963 | S. cerevisiae strains, strain wild type, active compounds read low 0.907
